Screens (PubChem BioAssay)
An excerpt weighted towards active compounds, which were near 5.7% of everything screened.
A549 tox-1: kills or reduces viability of A549 cells in Nrf2 counter-screen; A549 ARE-Fluc cells, CellTiter-Fluor viability, 18-24 h; AID 504648; hit rate 0.16% among 390,000; Potency, µM (series often up to 46 µM), for the others: top-dose activity change, negative = cytotoxicity, actives largely listed as inhibitors; note: potency is the fitted concentration of half-maximal effect
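Cytotoxicity counterscreen: CellTiter-Fluor fluorescence was measured in A549 ARE_Fluc cells after 18-24 h of compound exposure in a concentration series. The subsequent BugLite luminescent read reports ARE-luciferase activity.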
KB-V1 cytotox: KB-V1 MDR subline cytotoxicity | KB-V1 MDR cells viability, CellTiter-Glo, 72 h | Potency, µM (doses to about 46.1 µM), hits mostly cytotoxic | hit rate 3.4% among 400,000; note: potency is the fitted concentration of half-maximal effect; nearly all actives have a fitted effect of over 60% in size
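Readout: CellTiter-Glo luminescence, 10 min after addition. Cells: KB-V1 MDR subline, 72 h at 37 degrees C with compound. Analysis: corrected, normalized data fitted to concentration-effect curves.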
Nrf2 inh: inhibitors of Nrf2 signaling. hit rate 2.1% among 360,000. Potency, µM (series often up to 46 µM), inactives show at the highest dose activity change, negative = inhibition, most hits filed as inhibitors. A549 ARE-Fluc reporter, luciferase luminescence, 18-24 h; note: potency is the fitted concentration of half-maximal effect; nearly all actives have a fitted effect of over 60% in size
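Quantitative HTS in A549 cells stably bearing an antioxidant response element-firefly luciferase construct. Inhibition of Nrf2-driven transcription was scored by luminescence after 18-24 h of compound exposure at 37 °C.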
KB-3-1 cytotox: kills parental KB-3-1 adenocarcinoma cells; AID 1347075; KB-3-1 viability, CellTiter-Glo ATP luminescence, 72 h; Potency, µM (doses to about 46.1 µM), most hits filed as cytotoxic; hit rate 1.4% among 400,000; note: potency is the fitted concentration of half-maximal effect; nearly all actives have a fitted effect of over 60% in size
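KB-3-1 cells, DMEM (no phenol red) + 10% FBS; compound by pin transfer, 72 h, 37 °C. Readout: CellTiter-Glo luminescence after 10 min. Data normalized, curve-fitted.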
PI4K2A inh: inhibitors of human PI4K2A; Q9BTU6; purified PI4K2A, ADP-Glo luminescence, 1 h; active compounds read low; activity change, negative = inhibition, % at 76.9 µM; hit rate 0.13% among 420,000; AID 1346378; in the data active = activity change below about -50%; inconclusive = mostly about -30% to -49%;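 note: -100% = wells without enzyme as full effect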
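PI4K2A activity was measured by ADP-Glo luminescence: enzyme (4 ug/mL stock) and phosphatidylinositol (1.2 mM stock) in Tris pH 7.5/MgCl2/EGTA/Triton X-100 buffer were reacted with ATP (300 microM stock) for one hour at ambient temperature.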
Giardia kill: Giardia lamblia killing | hit rate 0.15% among 340,000 | activity change, % at 7.66 µM, hits read low | Giardia lamblia trophozoite viability; in the data active = activity change below about -80%; inconclusive = between about -30% and that limit;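 note: parasites exposed to compound for two days anaerobically before the ATP read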
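Viability, read as ATP luminescence: trophozoites at 100 cells/well, compound added, 48 hrs anaerobic at 37 deg C, then 15-30 min room-temperature development before reading.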
FLuc counter 3: counter-screen for Nrf2 inhibitors: firefly luciferase enzyme inhibition; shares compounds with Nrf2 inh; purified firefly luciferase, luminescence inhibition; Potency, µM (titrated, usually from 57.5 µM), for the others: at the highest dose activity change, negative = inhibition, usual class: inhibitors; hit rate 4% among 1,400; AID 720522; note: potency is the fitted concentration of half-maximal effect; nearly all actives have a fitted effect of over 65% in size
Target sequence (P08659 whole entry, looked up): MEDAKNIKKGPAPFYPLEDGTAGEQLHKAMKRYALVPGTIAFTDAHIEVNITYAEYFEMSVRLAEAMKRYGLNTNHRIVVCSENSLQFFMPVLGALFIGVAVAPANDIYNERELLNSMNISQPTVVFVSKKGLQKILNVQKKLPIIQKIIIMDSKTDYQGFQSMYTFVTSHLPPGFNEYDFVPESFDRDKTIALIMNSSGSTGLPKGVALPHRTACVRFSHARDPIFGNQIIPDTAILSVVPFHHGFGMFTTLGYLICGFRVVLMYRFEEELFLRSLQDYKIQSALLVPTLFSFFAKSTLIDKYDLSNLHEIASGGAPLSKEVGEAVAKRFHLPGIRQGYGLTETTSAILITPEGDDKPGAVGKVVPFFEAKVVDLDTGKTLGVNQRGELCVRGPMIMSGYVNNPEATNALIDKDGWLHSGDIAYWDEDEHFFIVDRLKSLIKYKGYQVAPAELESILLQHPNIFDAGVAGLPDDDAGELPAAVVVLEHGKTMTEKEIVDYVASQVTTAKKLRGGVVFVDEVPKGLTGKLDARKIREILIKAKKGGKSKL
A549 tox-2: counter-screen for Nrf2 inhibitors: cytotoxicity in A549 ARE cells; shares compounds with Nrf2 inh; A549 ARE-Fluc cells, cytotoxicity counterscreen; Potency, µM (highest dose often 46.1 µM), inactives show at the highest dose activity change, negative = cytotoxicity, usual class: inhibitors; hit rate 2% among 1,400;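 note: potency is the fitted concentration of half-maximal effect; cells exposed to compounds for 18 to 24 hours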
ARE-Fluc inh: confirmation of Nrf2 inhibitors in A549 ARE reporter cells | hit rate 74% among 1,400 | Potency, µM (titrated, usually from 46.1 µM), for inactives: top-dose activity change, negative = inhibition, actives largely listed as inhibitors | AID 720524 | shares compounds with Nrf2 inh | A549 ARE-firefly luciferase reporter, luminescence; note: potency is the fitted concentration of half-maximal effect; nearly all actives have a fitted effect of over 65% in size
* hit, by the source's call; i = inactive; u = inconclusive; x = not tested or not shown. Unless noted, calls come from the whole dose curve; as a rule, active = well fitted curve in the direction sought with a large enough effect; inconclusive = small, poorly fitted or top-dose-only effect, or another doubt; inactive = no such curve, though single readings can be large; an effect the other way counts as inactive or inconclusive. Unless noted, % is set by controls: 0 for no effect and ±100 for the full control effect.

SMILES	A549 tox-1	KB-V1 cytotox	Nrf2 inh	KB-3-1 cytotox	PI4K2A inh	Giardia kill	FLuc counter 3	A549 tox-2	ARE-Fluc inh
CCOc1ccc(OCC)c(NC(=O)c2nnn(Cc3cc(Br)ccc3OC)c2N)c1	1%	i	-6%	i	-3	x	x	x	x
c1ccc(-c2cn(-c3ccccc3)c3[n+]2CCS3)cc1	-12%	u	u	u	2	-10	x	x	x
O=C(O)CN1C(=O)/C(=C/c2ccc(-c3cccc(Cl)c3)o2)SC1=S	-16%	x	-6%	x	x	x	x	x	x
Cc1cc(O)c2c(c1O)C(=O)[C@]13C(=C2O)C(=O)[C@@H]2[C@@H](O)[C@H]1[C@@H]1[C@H](O)[C@H]3C(=O)C3=C(O)c4c(O)cc(C)c(O)c4C(=O)[C@]312	u	i	0.37µM*	1.2µM*	-64*	-13	u	u	1.2µM*
CC1(C)C2CCC1(CS(=O)(=O)Nc1ccccc1)C(=O)C2 (centres undefined)	0%	i	-6%	i	0	-9	x	x	x
CCN1/C(=C/C=C/c2sc3ccccc3[n+]2CC)Sc2ccccc21	-5%	u	1.3µM*	16µM*	u	-26	u	12µM*	2.6µM*
Cc1ccc(-n2c(-c3ccc(Cl)cc3)c[n+]3c2CCC3)cc1	-15%	i	3.7µM*	4.6µM*	-1	10	3%	-2%	-36%
CN[C@H]1C[C@H]2c3[nH]c4c(-c5cccc(C)c5)cccc4c3CCN2C[C@H]1[C@H](C)O	x	x	x	x	2	x	x	x	x
CCOc1ccc(Oc2ccccc2NC(=O)CSCC(=O)Nc2cc(C)on2)cc1	-19%	u	9.2µM*	u	2	17	-2%	-7%	7.3µM*
COc1cc(OC)cc(-c2cc3nc(C)c(CCC(=O)Nc4ccc(C(C)=O)cc4)c(C)n3n2)c1	-10%	x	4.1µM*	x	-2	x	-12%	-5%	18µM*
COc1ccc(S(=O)(=O)N(C(=O)c2ccncc2)c2ccc3oc(C)c(C(C)=O)c3c2)cc1	0%	x	5.8µM*	x	4	x	-2%	0%	u
Nc1ccc(C(=O)OCC(=O)N2CCc3ccccc3C2)cc1[N+](=O)[O-]	1%	i	1%	i	-2	-18	x	x	x
CC(C)(C)c1ccc(-c2noc(CCC(=O)NCc3ccco3)n2)cc1	12µM*	u	0.018µM*	u	4	9	1.2µM*	-6%	0.82µM*
Nc1cccc(-c2cn3ccsc3n2)c1	5%	x	x	x	-8	x	x	x	x
C[C@H]1O[C@@H](O[C@H]2[C@@H](O)C[C@H](O[C@H]3[C@@H](O)C[C@H](O[C@H]4CC[C@@]5(C)[C@H](CC[C@@H]6[C@@H]5C[C@@H](O)[C@]5(C)[C@@H](C7=CC(=O)OC7)CC[C@]65O)C4)O[C@@H]3C)O[C@@H]2C)C[C@H](O)[C@@H]1O	u	0.41µM*	0.13µM*	0.18µM*	-5	42	2%	u	0.058µM*
CCCC[n+]1c(/C=C/c2c(OC)cc(OC)cc2OC)ccc2ccccc21	x	i	x	i	x	x	2%	u	1.6µM*
COc1ccc(/C=C2\SC(=S)N(CCC(=O)N3CCCCC3)C2=O)cc1	4%	i	-12%	i	-3	4	x	x	x
COc1c(Br)cc(Br)cc1/C=N/NC(=O)c1ccncc1	-2%	i	-6%	i	-1	-4	x	x	x
O=C(Nc1scc(-c2ccccc2)c1C(=O)O)c1ccccc1F	-2%	i	-5%	i	-6	0	x	x	x
CCN(CC)C(=O)CC[C@H]1CC[C@]2(CCCN(Cc3ccc(OC)cc3)C2)O1	x	x	x	x	1	x	x	x	x
CCOC(=O)Cc1ccc(NC(=O)c2ccccc2Br)cc1	5%	i	u	i	4	-3	x	x	x
